# High-throughput results from PubChem.
# Rows were chosen to be rich in hits. Some 7.5% of all compounds tested hit in one or more screens of this group.
# Vaccinia Venus: vaccinia inhibition (Venus reporter); Vaccinia virus Venus reporter expression, fluorescence; Potency, µM (top dose mostly 36.5 µM), without a hit: at the highest dose activity change, negative = inhibition, hits mostly inhibitors; 330,000 tested, 0.46% active; calls by dose curve; tested in A549 cells; also: potency is read from the fitted curve at half-maximal effect; nearly all actives have a fitted effect of over 30% in size
# FBPA Giardia inh: blocks Giardia fructose-bisphosphate aldolase activity | AID 2451 | purified Giardia FBPA | A8B2U2 | 290,000 tested, 0.71% active | Potency, µM (highest dose often 59.6 µM), inactives show top-dose activity, negative = inhibition, hits mostly inhibitors; also: potency is read from the fitted curve at half-maximal effect; nearly all actives have a fitted effect of over 55% in size
# Target sequence (A8B2U2 whole entry, looked up): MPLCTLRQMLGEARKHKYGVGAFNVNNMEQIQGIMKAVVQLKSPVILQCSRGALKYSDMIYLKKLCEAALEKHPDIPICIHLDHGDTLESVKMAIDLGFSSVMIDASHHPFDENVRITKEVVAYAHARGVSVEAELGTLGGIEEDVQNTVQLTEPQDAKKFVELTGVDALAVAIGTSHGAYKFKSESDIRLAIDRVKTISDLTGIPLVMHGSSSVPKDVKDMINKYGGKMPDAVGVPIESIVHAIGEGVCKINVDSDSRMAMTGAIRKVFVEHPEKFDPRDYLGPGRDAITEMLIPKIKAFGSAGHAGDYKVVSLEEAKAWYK
#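 40 nM FBPA preincubated 10 min at RT with compound (up to 57.5 uM final), then substrate plus GAPDH/TPI/NAD/arsenate coupling and diaphorase/resazurin added. Fluorescence read after 20 min at RT, 525/598 nm.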
# FMDV inh: foot and mouth disease virus antiviral activity; AID 1159524; FMDV antiviral cell-based qHTS; Potency, µM (titrated, usually from 57.9 µM), without a hit: top-dose activity change, negative = inhibition, hits mostly inhibitors; 410,000 tested, 1.2% active; calls by dose curve; tested in HEK293T cells; also: read-out not given here; potency is read from the fitted curve at half-maximal effect; nearly all actives have a fitted effect of over 45% in size
# HCV inhibitor: HCV inhibition | Huh7.5.1 HCVcc-Cre infection, luciferase reporter, 44 h | Potency, µM (highest dose often 41.8 µM), without a hit: at the top dose activity change, negative = inhibition, most hits filed as inhibitors | 340,000 tested, 3.4% active; also: potency is read from the fitted curve at half-maximal effect
#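 Antiviral activity was scored by luciferase reporter output from cells infected with HCVcc-Cre (~0.5 moi) in presence of compound, 44 h infection period, cells seeded 1,000/well 4 h prior.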
# HCMV inh: human cytomegalovirus inhibition. AID 1259415. activity change, negative = inhibition, % at 57.5 µM. 410,000 tested, 4.5% active. HFF cells, HCMV-luciferase reporter, 72 h; active compounds read low; in the data active = activity change below about -60%; inconclusive = no clear call, values can overlap the other calls; inactive = above about -39%
#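 Two compound doses tested in HFFs infected with HCMV-luciferase, MOI 1 PFU/cell, 72 h at 37C. Lysate luminescence read with OneGlo; data normalized against buffer-only and 10uM Salinomycin inhibitor controls.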
# VACV mCherry inh: vaccinia inhibition (mCherry reporter) | Vaccinia virus mCherry reporter infection, fluorescence | Potency, µM (titrated, usually from 36.5 µM), without a hit: at the top dose activity change, negative = inhibition, actives largely listed as inhibitors | 310,000 tested, 0.63% active | AID 720579; calls by dose curve; tested in A549 cells; also: potency is read from the fitted curve at half-maximal effect; nearly all actives have a fitted effect of over 35% in size
# * = called active by the depositor; i = inactive; ? = inconclusive; · = no result given; [ ] = another dose, or the depositor's remark. Unless noted, calls follow the shape of the dose curve; as a rule, active = well fitted curve in the direction sought with a large enough effect; inconclusive = small, poorly fitted or top-dose-only effect, or another doubt; inactive = no such curve, though single readings can be large; an effect the other way counts as inactive or inconclusive. % is scaled to controls: 0 for no effect and ±100 for the full control effect.
SMILES,Vaccinia Venus,FBPA Giardia inh,FMDV inh,HCV inhibitor,HCMV inh,VACV mCherry inh
Cc1ccc(S(=O)(=O)NCC(=O)OCC(=O)N(CCC#N)c2ccccc2)cc1,-1.7%,·,-4.6%,-16.0%,-63.9*,-16.2%
COc1ccc(/C=C2\CCCC3C2=NN(C(=O)CSc2ncn[nH]2)C3c2ccc(OC)cc2)cc1 (stereo not given),?,-0.7%,-29.9%,12.6µM*,-22.7,?
CN(CC(=O)Nc1cccc(F)c1)C(=O)c1cc(-c2cccs2)nn1-c1ccccc1,-21.4%,·,?,11.2µM*,-11.6,-6.5%
O=C(c1ccc(F)cc1)N1CCN2C(=O)c3ccccc3C12c1ccccc1 (stereo not given),-4.7%,2.0%,-17.4%,-4.0%,34.3,-12.2%
COc1ccc(CCNC(=O)COc2cc(O)c3c(c2)OC(C)(C)CC3=O)cc1,0.7%,8.1%,-16.1%,?,0.0,i
Cc1cccc(-n2c(-c3ccco3)nc3ccccc3c2=O)c1C,-11.9%,14.0%,-28.4%,9.6%,-75.7*,i
CNS(=O)(=O)c1cccc(C(=O)OCC(=O)N(CCC#N)c2ccccc2)c1,-4.7%,6.0%,22.4%,5.9%,-21.7,-2.7%
O=C(COc1ccc([N+](=O)[O-])cc1)NNC(=O)Nc1ccc([N+](=O)[O-])cc1,·,12.3%,-14.5%,10.7%,14.9,·
CSc1ncc(C(=O)NCc2ccc(C)cc2)c(-c2ccccc2)n1,0.3%,·,-18.9%,·,6.8,-8.6%
O=C(NCC1(N2CCCCC2)CCCCC1)c1ccc(-n2cc(NC(=O)c3cccnc3)cn2)cc1,-17.4%,·,-9.6%,·,·,-11.9%
N=c1n(CCN2CCCCC2)c2ccccc2n1CC(O)c1cccc(Br)c1 (stereo not given),?,-7.9%,?,12.6µM*,?,?
COc1ccccc1-c1nnc(SCC(=O)Nc2ccc(S(N)(=O)=O)cc2)n1N,·,2.2%,2.3%,3.0%,-8.8,·
COc1cc(C(=O)Nc2cccc(-c3nc4ncccc4o3)c2C)cc(OC)c1OC,-0.8%,5.1%,2.6%,?,-105.9*,·
CN=C(c1ccco1)n1c(=S)nc(-c2ccco2)n(C)c1=S,12.6µM*,-27.6%,7.0%,11.2µM*,73.3,?
N#Cc1ccc(NC(=O)Nc2cccc(C#N)c2)cc1,?,0.6%,?,10µM*,-39.8,-15.4%
Nc1[nH]c(C(=O)c2ccccc2)c(-c2ccc(F)cc2)c1C(=O)NCCc1c[nH]c2ccccc12,-13.8%,·,-13.6%,·,-27.5,-21.8%
Cc1ccc(O)c(C2=NNC(O)(C(F)(F)F)C2)c1 (stereo not given),?,-6.6%,-15.2%,11.2µM*,-30.3,-9.3%[1.46 µM]
COc1cccc(Cn2c3ccc(NC(=O)CCc4ccc(F)cc4)cc3c(=O)n2C)c1,?,·,-26.2%,·,-85.2*,-12.1%
COc1ccc(Cl)cc1NC(=O)NC(C)C,·,-3.4%,-8.9%,?,-100.8*,·
c1ccc(Nc2nc(N3CCCC3)nc(N3CCOCC3)n2)cc1,·,·,-17.9%,·,21.8,·
CCCCOc1cccc(C(=O)N(Cc2ccc(C)o2)c2ccccn2)c1,-17.3%,·,-27.2%,·,-39.5,-25.2%
OC[C@@H]1CN(Cc2ccc(-c3ccccc3)cc2)C[C@H](n2cnc3c(NCc4ccc(F)cc4)ncnc32)O1,?,·,28.2µM*,·,-84.7*,-17.9%
C=C1CC2(CC(c3ccccc3)OC(c3ccccc3)C2)OC1=O (stereo not given),?,·,22.4µM*,?,-6.6,11.2µM*
O=C(CSc1nc2sc3c(c2c(=O)n1-c1ccccc1)CCCC3)N/N=C/c1ccccc1C(=O)O,-0.3%,0.1%,0.4%,-3.0%,·,-12.9%
COC(=O)Cn1c(=N)n(CCN2CCCCC2)c2ccccc21,-34.0%,-7.0%,-21.5%,13.8%,-25.2,·
SMILES,Vaccinia Venus,FBPA Giardia inh,FMDV inh,HCV inhibitor,HCMV inh,VACV mCherry inh
CCN(CC)CCNc1nc(-c2ccc(OC)cc2)c(-c2ccc(OC)cc2)s1,·,5.0%,-20.1%,?,-39.0,·
COc1ccc(OC(C)C(=O)N(C)Cc2nc(-c3ccc(C)cc3)no2)cc1 (stereo not given),-12.7%,11.3%,?,14.1µM*,-32.3,-10.5%
COCCCNC(=O)c1c(NC(=O)Cc2coc3cc(C)cc(C)c23)sc2c1CCCC2,3.6%,·,12.2%,·,-0.3,-4.8%
Cc1ccccc1CS(=O)(=O)c1ncc(Cl)c(C(=O)Nc2nnc(C(C)C)s2)n1,?,·,20µM*,·,-98.7*,?
COc1ccc(OC(C)C(=O)N(C)Cc2nc(-c3ccc(OC)cc3)no2)cc1 (stereo not given),-5.9%,1.6%,?,?,-64.5*,-19.4%
COc1ccccc1CCC(=O)Nc1ccc2c(c1)c(=O)n(C)n2Cc1ccc(F)cc1,-27.6%,·,-28.7%,·,11.9,-1.7%
CC(C)N(Cc1nc(-c2ccccc2)no1)C(=O)COc1ccccc1,-2.9%,1.0%,-1.5%,-10.2%,-3.0,-18.6%
CN1CCc2c(sc3c2C(=O)NC(c2ccc(C(C)(C)C)cc2)N3)C1 (stereo not given),10.8%,·,-6.4%,·,10.3,-4.2%
O=C(Cc1ccc(Cl)cc1)NN1C(=O)c2ccccc2C1=O,·,3.8%,-9.3%,21.9%,21.6,·
CC1=C(C(=O)OCc2ccccc2)C(c2ccccc2OS(=O)(=O)c2ccccc2[N+](=O)[O-])NC(=O)N1CCCC(=O)O (stereo not given),?,·,0.0%,8.7%,-9.4,-1.7%
COc1ccccc1N1CCN(CCCCN2C(=O)c3ccccc3C2=O)CC1,-9.3%,-0.8%,-14.6%,?,-102.0*,-17.4%
CN(CC(=O)Nc1ccccc1C(F)(F)F)C(=O)c1cc(-c2cccs2)nn1-c1ccccc1,-15.2%,·,-25.7%,?,-13.3,i
COC(=O)[C@@H]1[C@@H](C#N)C2(c3ccccc3-c3ccccc32)N(c2ccc(Cl)cc2)N1C#N,?,-18.8%,25.1µM*,?,-27.2,?
CCC(C)(C)NC(=O)Nc1cc(Cl)ccc1OC,-27.8%,-2.4%,1.8%,?,-61.5*,i
CC(C)(C)c1ccc(C2=CC(c3ccccc3F)n3ncnc3N2)cc1 (stereo not given),-17.4%,·,0.0%,8.0%,0.0,-7.3%
O=C1C(Cl)=CC(=Nc2ccc(O)cc2)C=C1Cl,·,?,21.0%,-4.0%,-78.7*,·
CCN(CC)CCOCCOc1cc(C)c(Cl)c(C)c1,-23.0%,-0.5%,·,11.2µM*,-72.3*,?
COc1cccc(NC(=O)CCS(=O)(=O)c2cc3c(cc2Cl)NC(=O)CO3)c1,·,·,-6.5%,21.8%,-23.2,·
CC(=O)Nc1sc(-c2ccccc2)nc1-c1ccccc1,-12.2%,-4.2%,-3.7%,11.2µM*,-36.8,-7.1%
CCc1ccc(C(=O)COC(=O)CNC(=O)COc2ccccc2)cc1,5.2%,2.2%,5.9%,6.4%,25.0,27.6%
